Compounds with a hit are over-represented: about 7.9% of the library has one in this group of screens.
MCF10A rerep: inducers of DNA re-replication in MCF 10A breast cells | MCF 10A DNA re-replication, Hoechst nuclear intensity, 48 h | Potency, µM (titrated, usually from 46.1 µM), inactives show at the top dose activity, positive = re-replication, most hits filed as activators | 2.9% of 350,000 active | AID 624296; note: % of control where 0% means no effect; nearly all actives have a fitted effect of over 50% in size
HT1080 IDH1KD tx: HT-1080 IDH1 knockdown cell toxicity (counter line); AID 686971; Potency, µM (titrated, usually from 46.1 µM), without a hit: at the highest dose activity, negative = toxicity, most hits filed as cytotoxic; 2% of 360,000 active; HT-1080 IDH1 knockdown viability, ATP luminescence, 48 h;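 note: 0% = DMSO wells and -100% = cell-free medium wells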
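In this qHTS, HT-1080 cells depleted of IDH1 are exposed for 48 h at 37 °C to compound titrations. Toxicity is scored from CellTiter-Glo luminescence, with DMSO as full viability and medium alone as none.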
KB-V1 MDR tox: KB-V1 MDR subline cytotoxicity; AID 1347076; KB-V1 MDR cells viability, CellTiter-Glo, 72 h; 3.4% of 400,000 active; Potency, µM (titrated, usually from 46.1 µM), actives largely listed as cytotoxic; note: % is set by controls: 0 for no effect and ±100 for the full control effect; nearly all actives have a fitted effect of over 60% in size
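Following 72 h at 37 degrees C with compound, KB-V1 cell viability was read by CellTiter-Glo luminescence, medium being phenol-red-free DMEM plus 10% FBS; concentration-response parameters came from normalized, curve-fitted qHTS data.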
KB-3-1 cytotox: kills parental KB-3-1 adenocarcinoma cells | KB-3-1 viability, CellTiter-Glo ATP luminescence, 72 h | 1.4% of 400,000 active | Potency, µM (titrated, usually from 46.1 µM), actives largely listed as cytotoxic; note: % is set by controls: 0 for no effect and ±100 for the full control effect; nearly all actives have a fitted effect of over 60% in size
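KB-3-1 parental drug-naive adenocarcinoma cells in DMEM/10% FBS, incubated 72 h at 37 C with pin-transferred compounds across a concentration series. Viability by CellTiter-Glo luminescence; concentration-response curves fitted after normalization.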
HT1080-NT tox: kills 2HG-producing HT-1080-NT fibrosarcoma cells; AID 686970; 1.6% of 360,000 active; Potency, µM (top dose mostly 46.1 µM), inactives show top-dose activity, negative = less viability, actives largely listed as cytotoxic; HT-1080-NT fibrosarcoma viability, CellTiter-Glo ATP luminescence, 48 h;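 note: NT is the 2HG producing partner of a matched IDH1 knockdown line; 0% = DMSO-treated cells and -100% = media-only wells without cells; nearly all actives have a fitted effect of over 55% in size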
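A 48-hour cytotoxicity screen used HT-1080-NT cells plated 2 hours before compound delivery. ATP-based CellTiter-Glo luminescence measured viability, normalized to DMSO and no-cell controls.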
SW480 rereplic: DNA re-replication induction in SW480 cells; Potency, µM (top dose mostly 46.1 µM), inactives show at the highest dose re-replication activation, most hits filed as activators; 1.8% of 340,000 active; SW480 DNA re-replication, Hoechst DNA content imaging, 48 h; note: % of control where 0% means no effect; nearly all actives have a fitted effect of over 55% in size
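Per well, 250 cells were exposed to pinned compound for 48 hr. Nuclear DNA was visualised with Hoechst (40 min, 37 C) and total object intensity recorded by fluorescence scanning.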
Active calls of the source: *; i = inactive; ? = inconclusive; nt = no result given; ! = not active in a repeat; [ ] = another dose, or the depositor's remark. Calls come from the whole dose curve; as a rule, active = well fitted curve in the direction sought with a large enough effect; inconclusive = small, poorly fitted or top-dose-only effect, or another doubt; inactive = no such curve, though single readings can be large; an effect the other way counts as inactive or inconclusive. Potency is the fitted concentration of half-maximal effect.

SMILES | MCF10A rerep | HT1080 IDH1KD tx | KB-V1 MDR tox | KB-3-1 cytotox | HT1080-NT tox | SW480 rereplic
COc1cc2nc(N3CCN(C(=O)[C@H]4COc5ccccc5O4)CC3)nc(N)c2cc1OC | 6.3% | -10.5% | i | i | -13.0% | -5.4%
COc1cc(OC)cc(C(=O)Nc2ccc(Cl)cc2C(=O)c2ccccc2Cl)c1 | nt | nt | i | i | nt | nt
O=[N+]([O-])c1ccc([As](=O)(O)O)cc1 | 3.9% | nt | nt | nt | nt | -7.0%
CCCCn1c(O)c(C(=O)/C=C/c2c[nH]c3ccccc23)c(=O)[nH]c1=O | 18.4µM* | 15.8% | i | i | 12.2% | ?
O=C(Nc1ccc(F)cc1)Oc1ccc[nH]c1=O | 11.9% | 20.6µM* | i | i | ? | 0.6%
CCN(CC)C(=O)c1ccc2c(c1)C1C(Cl)C(Sc3ccccc3[N+](=O)[O-])CC1C(C(=O)O)N2 (centres undefined) | 1.1% | -14.3% | i | 2.59µM* | -15.6% | -0.6%
COc1ccc(-c2noc(=O)n2Cc2cc(C)ccc2C)cc1 | 16.4µM* | ? | ? | ? | ? | ?
O=C(Nc1ccc(C(F)(F)F)cc1)c1cccn(Cc2ccc3c(c2)OC(F)(F)O3)c1=O | ? | -3.7% | 2.91µM* | 8.2µM* | -13.5% | -8.4%
CCCCN=C[C@]12CCC(O)CC1(O)CCC1[C@@H]2CC[C@]2(C)[C@H](C3C=CC(=O)O3)CCC12O (some centres undefined) | ? | 1.46µM* | 0.517µM* | 0.231µM* | 1.84µM* | 2.31µM*
CCCCn1c(O)c(C(CC)=NCCc2ccccc2)c(=O)[nH]c1=O | 5.8% | -2.1% | ? | i | -3.6% | 0.1%
Cc1ccc(NC(=O)CCCn2c(=O)oc3ccccc32)c(O)c1 | -33.8% | 5.2% | i | i | 22.3% | -11.0%
CC(C)Oc1cccc(NC(=O)c2cccn(Cc3ccc4c(c3)OC(F)(F)O4)c2=O)c1 | 13µM* | -27.3% | i | ? | -14.5% | ?
Cc1cccc(NP(=O)(Oc2ccccc2F)Oc2ccccc2F)c1C | ? | ? | i | i | ? | 19.6%
O=c1[nH]c(CN2CC=C(c3ccccc3)CC2)nc2cc(C(F)(F)F)ccc12 | 14.6µM* | -1.2% | ? | i | -6.6% | 1.4%
CS(=O)(=O)N(CC(=O)N1CCN(Cc2ccc3c(c2)OCO3)CC1)Cc1ccc(Cl)cc1 | -0.9% | ? | ? | ? | -9.3% | 11.8%
COc1cc(C(=O)NN=Cc2ccc(N(CCCl)CCCl)cc2)cc(OC)c1OC | 16.4µM* | 4.11µM* | i | 16.4µM* | ? | 18.4µM*
C[C@]12CCC3C(CCC4=CC(O)CC[C@@]43/C=N/O)C1(O)CCC2C1=CC(=O)OC1 (some centres undefined) | ? | 0.82µM* | 0.651µM* | 0.291µM* | 3.26µM* | 3.66µM*
N[C@@H](Cc1ccc(N(CCCl)CCCl)cc1)C(=O)O | ? | ? | i | i | -0.2% | ?
O=c1[nH]c2ccccc2n1C1CCN(C(c2cccs2)c2nnnn2-c2ccc3c(c2)OCCO3)CC1 (centres undefined) | nt | 3.26µM* | ? | ? | ? | nt
CCOC(=O)[C@]12Cc3cc(C)ccc3[C@H]1N(C)C(=O)c1cc(OC)ccc12 | nt | 16.4µM* | i | 7.31µM* | ? | nt
Cc1cc(C)c(N=Cc2c(O)[nH]c(=O)[nH]c2=O)c(C)c1 | -0.9% | 1.8% | 5.17µM* | 6.51µM* | 10.4% | -0.5%
O=C(Nc1ccc2nc(-c3cccs3)c(-c3cccs3)nc2c1)NC1CC1 | 17.8µM* | ? | ? | i | ? | ?
CCOP(=O)(OCC)/C(=N/OC(=O)c1ccc(OC)cc1)C(N)=O | ? | ? | i | ? | -8.0% | ?
Nc1c(C(=O)OCc2ccccc2)c2nc3ccccc3nc2n1Cc1cccs1 | 6.51µM* | ? | 5.17µM* | i | ? | 14.6µM*
O=C1CCCc2c1nc(-c1ccccc1)n2O | 1.5% | -5.3% | i | i | 20.0% | 0.2%
SMILES | MCF10A rerep | HT1080 IDH1KD tx | KB-V1 MDR tox | KB-3-1 cytotox | HT1080-NT tox | SW480 rereplic
Cc1cc(=O)n(-c2ccccc2)n1C | ? | 1.7% | i | ? | -0.3% | 12.6%
OC[C@H]1O[C@@H](n2cnc3cc(Cl)c(Cl)cc32)[C@H](O)[C@@H]1O | ? | ? | i | ? | ? | -10.0%
O=c1[nH]c(CN2CC=C(c3ccccc3)CC2)nc2scc(-c3ccccc3)c12 | 18.4µM* | -3.7% | ? | ? | 0.0% | -1.7%
CCCN1CCc2cc(O)cc3c2[C@H]1Cc1ccc(O)c(O)c1-3 | 70.6% | 23.1µM* | i | i | 8.2µM* | ?
O=C(O)COc1ccc(Br)cc1C(c1c(C(=O)O)[nH]c2ccccc12)c1c(C(=O)O)[nH]c2ccccc12 | ? | -12.0% | i | i | -6.2% | -32.0%
C[C@H]1O[C@@H](OC2CC[C@]3(C=O)[C@H]4CC[C@]5(C)[C@@H](C6=CC(=O)OC6)CC[C@]5(O)[C@@H]4CC[C@]3(O)C2)CC2OC(C)(C)OC21 (some centres undefined) | ? | 0.103µM* | ? | ? | 0.184µM* | ?
CC(CO)NC(=O)C1C=C2c3cccc4[nH]cc(c34)CC2N(C)C1 (centres undefined) | -3.9% | nt | nt | nt | nt | -2.5%
COc1cc2c(cc1O)C[C@H]1c3c(cc(O)c(OC)c3-2)CCN1C | ? | 2.2% | i | i | 22.3% | -12.5%
CC(C)(C)NS(=O)(=O)c1ccc(OCC(=O)N2CCN(Cc3ccccc3)CC2)cc1 | -2.5% | -0.3% | ? | i | -2.8% | 0.6%
O=P(Oc1ccccc1)(Oc1ccccc1)C(O)c1ccccc1 (centres undefined) | -2.1% | 9.2% | i | i | 12.4% | -5.3%
CN1CCc2cc(O)cc3c2[C@H]1Cc1ccc(O)c(O)c1-3 | ? | 5.8µM* | i | i | 8.2µM* | ?
COc1ccc2c(c1OC)C[N+]1([O-])CCc3cc4c(cc3C1C2)OCO4 (centres undefined) | -21.3% | 10.2% | i | i | 11.2% | -4.5%
Nc1nc(F)nc2c1ncn2[C@@H]1O[C@H](CO)[C@@H](O)[C@@H]1O | -4.2% | ? | 0.651µM* | 0.651µM* | ? | 10.5%
CC12CCC3C(CCC4(O)CC(O)CCC34C=NO)C1(O)CCC2C1=COC(=O)C1 (centres undefined) | ? | 0.581µM* | ? | 0.366µM* | 0.82µM* | 1.64µM*
CC(=O)[C@H]1[C@H](C#N)C[C@H]2[C@@H]3CC=C4C[C@@H](O)CC[C@]4(C)[C@H]3CC[C@@]21C | -4.5% | 1.4% | ? | ? | 1.0% | ?

Screening results as filed in PubChem BioAssay.
